Screening results deposited in PubChem by Broad Institute.
Wnt act = Wnt/beta-catenin pathway activation; 300,000 compounds, 1.2% hits; Wnt/beta-catenin reporter cell assay, activator, plate reader; activation, % at 9.35 µM; in the data active = activation above about 30%, passing the limit was not always enough; inconclusive = no clear call, values can overlap the other calls;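 also: 0% = neutral control wells and 100% = positive control wells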
TRPM1 prom inh = inhibitors of MITF-driven TRPM1 promoter in melanoma cells. SK-MEL-5 TRPM1 promoter luciferase, 24 h. inhibition, % at 12.5 µM. 330,000 compounds, 0.83% hits. AID 488899;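 active = mean inhibition across replicates of 60% or more, whatever share of single replicates reaches that level; inconclusive = some that reach 60%, reason not given; inactive = mean inhibition across replicates below 60%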
EWS-Fli inh = EWS/Fli transcriptional activity inhibition; A673 NR0B1-luciferase reporter, viability-normalised; inhibition, % at 12.6 µM; 350,000 compounds, 0.67% hits; AID 651661;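 active = mean inhibition of at least 50% after viability correction, with every replicate also passing that limit; inconclusive = mean reaches 50% but only one of two replicates passes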;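 also: firefly luciferase signal divided by Alamar Blue viability fluorescence both relative to DMSO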
esBAF inh = inhibitors of esBAF chromatin remodeling in mouse ES cells. reporter increase, % at 12.5 µM. Bmi1-luciferase knock-in reporter, 24 h; 100% = twice the neutral-well signal. 350,000 compounds, 2% hits; in the data active = activation above about 40%; inconclusive = no clear call, values can overlap the other calls;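 also: 0% = median of the plate's neutral control wells and 100% = double that signal; a rise in the Bmi1 reporter signal indicates esBAF inhibition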
PAX8 reporter = PAX8 transcriptional activity inhibition; RMG-I TPO-luciferase reporter, SteadyGlo, 24 h; inhibition, % at 12.6 µM; 360,000 compounds, 1.2% hits;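 active = mean replicate inhibition at least 60% with every replicate also reaching 60%; inconclusive = only one of the two criteria is met; inactive = mean below 60% and not all replicates reaching 60%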;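 also: luciferase light reporting Pax8 driven TPO promoter activity; plate controls were median of neutral control wells for no effect and mitoxantrone controls for full effect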
MITF act = activators of MITF-driven TRPM1 promoter activity in SK-MEL-5 cells | activation, % at 12.5 µM | SK-MEL-5 TRPM1-promoter luciferase, 24 h; % of positive control, neutral wells = 0 | 300,000 compounds, 0.75% hits;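 active = mean activation of at least 80% with every replicate also reaching 80%; inconclusive = mean reaches 80% but some replicate falls short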;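 also: 0% = neutral control wells and 100% = parthenolide positive control wells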
* hit, by the source's call. Sampled rows, rich in hits. Any-hit rate of the full collection: about 4%.

C=CCSc1nc(N)c2c(C)c(C)sc2n1 was read as Wnt act 12, TRPM1 prom inh -31, esBAF inh 46* and PAX8 reporter -38.
CC(=O)Nc1cccc(-c2nc3ccc(NC(C)=O)cc3s2)c1 was read as Wnt act inconclusive, TRPM1 prom inh -90, EWS-Fli inh -80, esBAF inh 54*, PAX8 reporter -130 and MITF act 90*.
COc1ccc(C(C)=O)cc1CC(=O)NC1CCCCCC1 was read as Wnt act -4, TRPM1 prom inh 9, EWS-Fli inh -7, esBAF inh -1, PAX8 reporter -25 and MITF act -9.
c1coc(CN2CN=C(Nc3nc4ccccc4s3)NC2)c1 was read as Wnt act 18, TRPM1 prom inh -33, esBAF inh 51* and MITF act 39.
For C[C@H]1CN([C@@H](C)CO)C(=O)Cc2cc(NC(=O)CCCCCC(=O)Nc3ccccc3N)ccc2O[C@H]1CN(C)C(=O)Nc1ccc(C(F)(F)F)cc1 the results were EWS-Fli inh 7, esBAF inh -1 and PAX8 reporter -6.
C[C@@H]1CCCCO[C@H](CN(C)S(C)(=O)=O)[C@@H](C)CN([C@@H](C)CO)C(=O)c2cc(NC(=O)Nc3ccc(F)cc3)ccc2O1 was read as EWS-Fli inh -2, esBAF inh 3 and PAX8 reporter -2.
`C[C@H]1CCCCO[C@@H](CN(C)S(=O)(=O)c2ccc(Cl)cc2)[C@@H](C)CN([C@@H](C)CO)C(=O)c2cc(NC(=O)CCC(F)(F)F)ccc2O1` gave EWS-Fli inh 7, esBAF inh 5 and PAX8 reporter 73*.
`COc1cccc(NC2SC(=O)N(c3ccccc3)C2=O)c1` (stereo unspecified) gave Wnt act 25, EWS-Fli inh -84, esBAF inh 59* and PAX8 reporter -158.
`COc1cccc(NC(=O)N[C@H]2C=C[C@H](CC(=O)NCc3ccncn3)O[C@@H]2CO)c1` gave EWS-Fli inh 10, esBAF inh 0 and PAX8 reporter -3.
`CCCCN1CCc2c([nH]c3ccccc23)C1=O` gave TRPM1 prom inh -77, esBAF inh 69* and MITF act 75.
O=C(C[n+]1cc(-c2ccc(Cl)c(Cl)c2)n2c1CCC2)N1c2ccccc2Sc2ccccc21 was read as Wnt act -2, TRPM1 prom inh 3, PAX8 reporter 40 and MITF act -1.
For CC(=O)n1cc([C@@H]2C=C(C(=O)N3CCN(Cc4ccccc4)CC3)O[C@H](OCCCCO)C2)c2ccccc21 the results were EWS-Fli inh 2 and PAX8 reporter 5.
COc1cccc(CNC(=O)C[C@@H]2CC[C@H](NC(C)=O)[C@@H](CO)O2)c1 was read as EWS-Fli inh 6, esBAF inh -2 and PAX8 reporter -8.
Nc1ccc2oc(-c3ccccn3)nc2c1 was read as Wnt act 44*, TRPM1 prom inh -45, esBAF inh 30, PAX8 reporter -114 and MITF act 48.
CCCn1cnc2c(sc3nc4c(cc32)CSC(C)(C)C4)c1=O was read as TRPM1 prom inh -62, esBAF inh 70* and MITF act 57.
`O=C1C(=C(I)I)c2ccccc2-c2ccccc21` gave Wnt act -6, TRPM1 prom inh 99*, EWS-Fli inh 58*, PAX8 reporter 128* and MITF act -98.
Screening CCCC(=O)N1CCCC(c2nc(-c3cccs3)no2)C1 (stereo unspecified) returned Wnt act 7, TRPM1 prom inh -43, esBAF inh inconclusive, PAX8 reporter -78 and MITF act 59.
Screening Cc1ccc(NC(=O)c2ccccc2F)nc1 returned TRPM1 prom inh -6, esBAF inh 25 and PAX8 reporter -165.
Screening CN(C)CC(=O)N1[C@@H]2c3ccc(-c4ccccc4)c(=O)n3C[C@@H]2[C@@H](CO)[C@@H]1C(=O)NC1CCC1 returned EWS-Fli inh 1 and esBAF inh -4.
`COc1ccc(OCc2cc(C(=O)N(C)Cc3nnc(C)o3)no2)c(Cl)c1` gave Wnt act 24, TRPM1 prom inh -39, esBAF inh inconclusive, PAX8 reporter -202 and MITF act 34.
`Cc1cc2cc3c(cc2nc1SCC(=O)N1CCOCC1)OCO3` gave Wnt act 0, TRPM1 prom inh -12, EWS-Fli inh -13, esBAF inh 10 and PAX8 reporter -14.
Screening COc1cccc(NC(=O)Nc2nccc(C)n2)c1 returned Wnt act 7, TRPM1 prom inh -2, EWS-Fli inh 34, PAX8 reporter -9 and MITF act -5.
O=C(N[C@H]1CC[C@@H](CCNS(=O)(=O)Cc2ccccc2)O[C@H]1CO)c1cnccn1 was read as EWS-Fli inh -1, esBAF inh -7 and PAX8 reporter 0.
`COc1ccc2c3c(n(C)c2c1)[C@@H](CO)N(CC1CC1)CC31CN(C(=O)Nc2ccc(F)cc2F)C1` gave EWS-Fli inh -1.
`O=C(NCC1CCCO1)c1ccc2c3n(nc2c1)-c1ccccc1CO3` (stereo unspecified) gave Wnt act inconclusive, TRPM1 prom inh -87, EWS-Fli inh -162, esBAF inh 70*, PAX8 reporter -171 and MITF act inconclusive.
O=C1C(Cl)=C(NCc2cccnc2)C(=O)c2ccccc21 was read as Wnt act 12, TRPM1 prom inh 98*, EWS-Fli inh 58*, esBAF inh 19, PAX8 reporter -15 and MITF act -97.
Screening CC(C)c1nc(-c2ccc([N+](=O)[O-])cc2)cs1 returned TRPM1 prom inh -64, esBAF inh 55*, PAX8 reporter -122 and MITF act 68.
Screening c1ccc(-c2ccc3ccccc3n2)cc1 returned Wnt act 47*, EWS-Fli inh -108 and esBAF inh 37.
For CCS(=O)(=O)N[C@H]1CC[C@@H](CC(=O)NCc2ccc(Cl)cc2)O[C@@H]1CO the results were EWS-Fli inh 0, esBAF inh -5 and PAX8 reporter 15.
`O=C(NC(=S)Nc1cccnc1Cl)c1ccc(F)cc1` gave Wnt act 37*, TRPM1 prom inh -53, EWS-Fli inh -80, esBAF inh 38, PAX8 reporter -286 and MITF act 53.
